In the experiment the target is Genome polyprotein (dengue virus type 2) (UniProt P29990).
[1] abbreviates: Thailand/16681/1984, Concentration 25.0 uM, Number of replicates 1.0.

The whole screen tested about 2,000 compounds, of which about 110 (5.5%) showed an effect of 50% or more. The sample as a whole holds a higher share of strong results than the screen did. Residues, ends and D or L forms follow the SMILES beside them. *: point of attachment. pNA = O=[N+]([O-])c1ccc(N*)cc1; Boc = CC(C)(C)OC(=O)*

Turning to `CC(C)Nc1nc2cc(NCc3cccc(C(N)=O)c3)ccc2[nH]1`, the inhibition (usually the drop in the measured response relative to a control, in per cent) was -0.517% (Thailand/16681/1984, Concentration 49.5 uM, Number of replicates 2.0, Standard deviation 0.023235641877752903 %); 1.24% (Thailand/16681/1984, Concentration 99.01 uM, Number of replicates 2.0, Standard deviation 0.06423980503181957 %); 3.31% (Thailand/16681/1984, Concentration 198.0 uM, Number of replicates 2.0, Standard deviation 0.8255495407458023 %).
Regarding `CSCC[C@H](NC(=O)OC(C)(C)C)C(=O)N1CCC[C@H]1C(=O)Nc1ccc([N+](=O)[O-])cc1` (Boc-Met-Pro-pNA), the inhibition reads like this: (Thailand/16681/1984, Concentration 49.5 uM, Number of replicates 2.0, Standard deviation 0.6934296230825803 %) 10.3%; (Thailand/16681/1984, Concentration 99.01 uM, Number of replicates 2.0, Standard deviation 0.4989876662884813 %) 17.1%; (Thailand/16681/1984, Concentration 198.0 uM, Number of replicates 2.0, Standard deviation 0.32485037523299065 %) 29.3%.
On to `CNC(=O)C1CCC(Nc2nc(Cl)cc3c(F)cccc23)CC1` (stereo unspecified), for which, under “Thailand/16681/1984, Concentration 49.95 uM, Number of replicates 2.0, Standard deviation 5.365912193998162 %”, the inhibition was -9.93%.
Regarding `C[C@@H](NC(=O)C1CCN(c2ccc(C=O)cc2)CC1)c1ccc2ccccc2c1`, the inhibition under setting [1] is 1.94%.
For the compound `Cc1nn(C)nc1-c1nn(C)cc1NC(=O)c1ccccc1C(F)(F)F`, the inhibition is, setting by setting: (Thailand/16681/1984, Concentration 49.5 uM, Number of replicates 2.0, Standard deviation 2.7709187614774393 %) -3.06%; (Thailand/16681/1984, Concentration 99.01 uM, Number of replicates 2.0, Standard deviation 2.812620033505876 %) -2.31%; (Thailand/16681/1984, Concentration 198.0 uM, Number of replicates 2.0, Standard deviation 2.009504923047635 %) -2.5%.
Consider `O=Cc1ccc(N2CCC(C(=O)N3CCCCC[C@H]3c3ccco3)CC2)cc1`, for which the inhibition under setting [1] is 13.4%.
As for `Cn1oc(C(=O)Nc2cc(Cl)cc(C(=O)NC(C)(C)CO)c2)cc1=O`, the inhibition is -0.341% (Thailand/16681/1984, Concentration 49.5 uM, Number of replicates 2.0, Standard deviation 0.8141956117621647 %); 0.297% (Thailand/16681/1984, Concentration 99.01 uM, Number of replicates 2.0, Standard deviation 1.5201786631370027 %); 1.39% (Thailand/16681/1984, Concentration 198.0 uM, Number of replicates 2.0, Standard deviation 2.6564108106217375 %).
Take `C[C@@H](O)CNC(=O)c1cc(Cl)ccc1NS(=O)(=O)c1ccc(Oc2ccccc2Cl)cc1`: the inhibition (Thailand/16681/1984, Concentration 49.5 uM, Number of replicates 2.0, Standard deviation 1.4145601780552486 %) is 30.4%; the inhibition (Thailand/16681/1984, Concentration 99.01 uM, Number of replicates 2.0, Standard deviation 0.06674442365142796 %) was determined as 75.7%; the inhibition (Thailand/16681/1984, Concentration 198.0 uM, Number of replicates 2.0, Standard deviation 0.019135343573522066 %) is 67%.
As to `O=Cc1ccc(N2CCC(C(=O)Nc3ncc(C(F)(F)F)cc3Cl)CC2)cc1`, under setting [1], the inhibition was 11.8%.
As for `Cc1cc(CO)c2cccc(NCc3ccc(C(N)=O)cc3)c2n1`, the inhibition (Thailand/16681/1984, Concentration 49.95 uM, Number of replicates 2.0, Standard deviation 1.5291755401543807 %) worked out at 1.6% and the inhibition (Thailand/16681/1984, Concentration 99.9 uM, Number of replicates 2.0, Standard deviation 0.4954793626184345 %) worked out at 6.67%.
Turning to `Cc1cc(CO)c2cccc(CC(=O)NCc3ccc(C(N)=O)cc3)c2n1`, the inhibition is -4.43% (Thailand/16681/1984, Concentration 49.95 uM, Number of replicates 2.0, Standard deviation 0.824600056542549 %) and 2.19% (Thailand/16681/1984, Concentration 99.9 uM, Number of replicates 2.0, Standard deviation 0.5940444883081935 %).
On to `Cc1cc(N)cc(CNc2cccc3c(CO)cc(C)nc23)c1`, for which the inhibition came to 34.9% (Thailand/16681/1984, Concentration 49.95 uM, Number of replicates 2.0, Standard deviation 2.268676515546947 %) and 63.5% (Thailand/16681/1984, Concentration 99.9 uM, Number of replicates 2.0, Standard deviation 1.0884002159453274 %).
As to `Cc1cc(CO)c2cccc(Cc3ccccc3C(=O)NCCc3ncc[nH]3)c2n1`, the inhibition by setting is: (Thailand/16681/1984, Concentration 49.95 uM, Number of replicates 2.0, Standard deviation 0.3032711887954129 %) 14.1%; (Thailand/16681/1984, Concentration 99.9 uM, Number of replicates 2.0, Standard deviation 0.18110062477906652 %) 34.2%.
Take `Cc1cc(N)cc(CNC(=O)Cc2cccc3c(CO)cc(C)nc23)c1`: the inhibition runs as follows: (Thailand/16681/1984, Concentration 49.95 uM, Number of replicates 2.0, Standard deviation 0.21775017554498763 %) 39.7%; (Thailand/16681/1984, Concentration 99.9 uM, Number of replicates 2.0, Standard deviation 1.7887257377938661 %) 61.7%.
As for `Cc1cc(CO)c2cccc(CC(=O)NCC(N)=O)c2n1`, the inhibition by setting is: (Thailand/16681/1984, Concentration 49.95 uM, Number of replicates 2.0, Standard deviation 1.3653333333441007 %) -7.85%; (Thailand/16681/1984, Concentration 99.9 uM, Number of replicates 2.0, Standard deviation 0.5261932884148693 %) -6.61%.
On to `Cc1cc(CO)c2cccc(Cc3cccc(C(=O)NCc4ccc(C(N)=O)cc4)c3)c2n1`, for which the inhibition runs as follows: (Thailand/16681/1984, Concentration 49.95 uM, Number of replicates 2.0, Standard deviation 1.5788782649320652 %) -6.46%; (Thailand/16681/1984, Concentration 99.9 uM, Number of replicates 2.0, Standard deviation 2.3363374645660926 %) -3.45%.
Regarding `Cc1cc(CO)c2cccc(NCc3ccc(S(N)(=O)=O)cc3)c2n1`, the inhibition is, setting by setting: (Thailand/16681/1984, Concentration 49.95 uM, Number of replicates 2.0, Standard deviation 1.2377055953825635 %) 8.26%; (Thailand/16681/1984, Concentration 99.9 uM, Number of replicates 2.0, Standard deviation 1.691711110367126 %) 17.2%.
As to `Cc1cc(CO)c2cccc(Cc3cccc(C(=O)NCCc4ncc[nH]4)c3)c2n1`, the inhibition (Thailand/16681/1984, Concentration 49.95 uM, Number of replicates 2.0, Standard deviation 2.0725920117726813 %) was -4.03% and the inhibition (Thailand/16681/1984, Concentration 99.9 uM, Number of replicates 2.0, Standard deviation 0.8997522707097182 %) was 1.59%.
As to `Cc1cc(N)cc(CNC(=O)c2cccc(Cc3cccc4c(CO)cc(C)nc34)c2)c1`, the inhibition runs as follows: (Thailand/16681/1984, Concentration 49.95 uM, Number of replicates 2.0, Standard deviation 0.2659014326821377 %) 29.9%; (Thailand/16681/1984, Concentration 99.9 uM, Number of replicates 2.0, Standard deviation 1.3431613936290656 %) 54.9%.
With `Cc1cc(CO)c2cccc(Cc3cccc(C(=O)NCc4c(C)noc4C)c3)c2n1`, the inhibition is, setting by setting: (Thailand/16681/1984, Concentration 49.95 uM, Number of replicates 2.0, Standard deviation 0.7006856245222158 %) 1.58%; (Thailand/16681/1984, Concentration 99.9 uM, Number of replicates 2.0, Standard deviation 0.008623919554905093 %) 5.27%.
`Cc1cc(CO)c2cccc(CC(=O)NCCc3ncc[nH]3)c2n1`: the inhibition was 39.1% (Thailand/16681/1984, Concentration 49.95 uM, Number of replicates 2.0, Standard deviation 0.7345959673097169 %) and 77.7% (Thailand/16681/1984, Concentration 99.9 uM, Number of replicates 2.0, Standard deviation 0.015925439590932376 %).
Consider `CSCC[C@H](NC(=O)OC(C)(C)C)C(=O)N1CCC[C@H]1C(=O)Nc1ccc(CN)cc1`, for which the inhibition runs as follows: (Thailand/16681/1984, Concentration 49.5 uM, Number of replicates 2.0, Standard deviation 0.5873455681071067 %) 0.345%; (Thailand/16681/1984, Concentration 99.01 uM, Number of replicates 2.0, Standard deviation 0.9875045381203101 %) 1.56%; (Thailand/16681/1984, Concentration 198.0 uM, Number of replicates 2.0, Standard deviation 0.49996007837732465 %) 2.5%.

Values taken from ChEMBL document CHEMBL5606460, “ASAP - DENV-2 NS2B-NS3 protease fluorescence single point” (2024).
